Measured values published in PubChem BioAssay AID652040 (Broad Institute, 2013).
Measured potencies and affinities stand elsewhere. Unmarked numbers belong to inactive results.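 Rule for the calls: active = falling luciferase signal whose fitted half-maximal concentration is at most twice the top tested dose; inconclusive = flat inhibition between 30 and 70% or a poor curve fit; inactive = the rest.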

Assay: off-target signal loss in HeLa-CEM21 co-culture – HeLa F-luc CTL cells, cherry-picked, counter-screen for HIV-1 Env fusion inhibitor project, dose response (AID 652040);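 note: 0% = median of neutral control wells and -100% = doxycycline 40 µg/mL wells; more negative values mean stronger loss of luciferase signal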
Details: HeLa-F-luc CTL cells with CEM21, firefly luciferase counterscreen; series mostly up to 35 µM; activity change, negative = inhibition: at the top concentration

SMILES | activity change, negative = inhibition
COc1ccccc1Oc1ccc(S(=O)(=O)NCc2ccccn2)cc1 | 16.7%
CSc1ccc(CN(C)C(=O)c2cccc(S(=O)(=O)N3CCN(Cc4ccccc4)CC3)c2)cc1 | -18.2%
Nc1nonc1C(=O)NCCNCc1cc(Br)ccc1OCc1ccccc1F | 101%
COC(=O)[C@@]12CCCN1[C@H](c1ccc(-c3ccc(F)cc3)c(OC)c1)[C@H]1C(=O)N(C)C(=O)[C@H]12 | 2.62%
O=S(=O)(NCCc1csc(-c2cccnc2)n1)c1ccc(Cl)s1 | -5.33%
CN1C(=O)C2(c3ccccc31)N(C)CC(c1ccccc1)C21SC(=S)N(Cc2ccco2)C1=O (configuration not stated) | 4.58%
CC(Cl)=CCn1c(NCCc2ccccc2)nc2c1c(=O)n(C)c(=O)n2C | 14.4%
COC(=O)c1ccc(C(=O)NC2CCCc3c2cnn3-c2ccc(C)c(C)c2)cc1 (configuration not stated) | 11.9%
COC(=O)[C@H](Cc1ccccc1)NC(=O)Cn1cnc(C(=O)Nc2ccc(C)c(C)c2)n1 | 21.9%
CCNC1CCC(Nc2ccnc3cc(Cl)ccc23)CC1 (configuration not stated) | 62.5%
O=C(Nc1cccc(C(F)(F)F)c1)c1ccc(Cn2cc(Br)cn2)o1 | 36.3%
CCn1ncc(C2=NOC(C(=O)Nc3ccc(C)cc3)C2)c1C (configuration not stated) | -3.06%
COc1ccccc1N1CCN(Cc2ccc(O)c3ncccc23)CC1 | 166% [at 8 µM]
COc1ccc(OC)c(NC(=O)COc2ccc3c(c2)CCC3)c1 | 27.4%
COc1ccc(C)cc1NC(=O)CCNS(=O)(=O)c1ccc2c(c1)CC(C)N2C(C)=O (configuration not stated) | 8.94%
N#Cc1c(NCc2ccccc2)ccnc1NCc1cccnc1 | -7.24%
CCCc1cc(C(=O)NCc2ccc(OC)cc2)no1 | 15.4%
CC1(C(=O)NCc2ccc3c(c2)OCO3)CCN1Cc1csc2ccccc12 (configuration not stated) | 17.9%
Cc1ccc(Cn2nnnc2CN2CCC(c3nc4ccc(Cl)cc4[nH]3)CC2)cc1 | -3.68%
Cc1ccc(NC(=O)c2ccc(OCC3CCCO3)cc2)cc1Cl (configuration not stated) | 114%
COC(=O)C[C@H]1C=C[C@H](NC(=O)c2ccccn2)[C@@H](CO)O1 | -2.51%
C=CCOc1c(Br)cc(CNc2ccc(NC(=O)C(C)C)c(OC)c2)cc1OC | 3.89%
